Screens deposited in PubChem by several laboratories.
In the library only some 4.8% were active in any assay of this set; here they are far more common.
Rev-erbA mod – modulators of Rev-erb alpha DNA binding, primary screen, biochemical, FITC-DNA, fluorescence polarization, uHTS; Nuclear receptor subfamily 1 group D member 1 (Homo sapiens), P20393; Rev-erbα–FITC-DNA binding, 90 min; activity, % at 10 µM; 370,000 compounds, 0.79% hits; AID 1259318, 2017;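 active = activity above about 14%, limit read from the data; passing the limit was not always enough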;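 note: 0% = DMSO wells with 35 nM protein and 100% = DMSO wells with 750 nM protein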
DAX1 inh-1 – DAX1 (NR0B1) inhibitors on StAR promoter, primary screen, cell-based, luminescence, SF-1 (NR5A1), full-length DAX-1; inhibition, % at 6.8 µM; HEK293T StAR-luciferase reporter, SF-1/DAX-1 repression relief; AID 652010, 2013; 370,000 compounds, 1.1% hits;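 active = inhibition above the mean over all tested compounds plus 3 SD, cut at about 3.6% in these data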;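 note: 0% = DAX-1 cells with DMSO and 100% = cells lacking DAX-1 with DMSO; higher inhibition means more luminescence from relief of DAX-1 repression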
hgDAF-12 ag – H. glycines DAF-12 receptor agonists, primary screen, cell-based, luminescence, HEK293, GAL4 fusion, UAS-luciferase; Nuclear hormone receptor DAF-12 (Heterodera glycines), GAL4 fusion; HEK293 GAL4-hgDAF12 UAS-luciferase reporter, agonist luminescence; normalized to butyrate control; activation, % at 6.8 µM; 370,000 compounds, 1.8% hits; AID 687014, 2013;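 active = activation above a cutoff set at the mean of all screened compounds plus 3 SD, cut at about 10% in these data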;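 note: 0% = DMSO wells and 100% = sodium butyrate wells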
ssDAF-12 act – S. stercoralis DAF-12 nuclear receptor activators, primary screen, cell-based, luminescence, HEK293, GRIP1 co-expression, lit1-tk-luc. activation, % at 6.8 µM. 370,000 compounds, 1% hits. HEK293 ssDAF-12/GRIP1 lit1-tk-luc reporter; % of 3 µM dafachronic acid response;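 active = activation above the mean over all tested compounds plus 3 SD, cut at about 0.9% in these data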;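 note: 0% = DMSO-only wells and 100% = 3 µM delta7-dafachronic acid wells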
DAX1 inh-2 – DAX1 (NR0B1) inhibitors, primary screen, cell-based, HEK293, Gal4-DAX1, luciferase luminescence. Nuclear receptor subfamily 0 group B member 1 (Homo sapiens), P51843. HEK293 Gal4-DAX1 luciferase reporter. inhibition, % at 6.75 µM. 340,000 compounds, 0.99% hits. AID 504766, 2011;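 active = inhibition above the mean over all tested compounds plus 3 SD, cut at about 4.2% in these data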;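 note: 0% = DAX1-transfected cells with DMSO and 100% = empty-vector control cells with DMSO; inhibition shows as a rise in luminescence from relieved DAX1 repression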
Target sequence (P51843 207-470 limits assumed): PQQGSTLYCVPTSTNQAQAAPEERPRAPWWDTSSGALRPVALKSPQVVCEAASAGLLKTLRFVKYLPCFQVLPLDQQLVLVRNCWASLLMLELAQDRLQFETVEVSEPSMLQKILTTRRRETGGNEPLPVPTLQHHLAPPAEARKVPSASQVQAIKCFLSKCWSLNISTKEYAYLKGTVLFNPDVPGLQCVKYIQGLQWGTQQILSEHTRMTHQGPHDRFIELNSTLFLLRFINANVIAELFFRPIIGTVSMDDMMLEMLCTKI
hcDAF12 agonist – H. contortus DAF-12 nuclear receptor activators, primary screen, cell-based, luminescence, HEK293, lit1-tk-luc reporter; HEK293 hcDAF-12 lit1-tk-luc reporter; 0% DMSO, 100% Δ7-dafachronic acid; activation, % at 6.8 µM; 370,000 compounds, 1.4% hits; AID 652067, 2013;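 active = activation above the mean of all tested compounds plus 3 SD, cut at about 5.5% in these data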;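 note: 100% = response to 3 µM Δ7-dafachronic acid high control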
LXR ag – LXR agonists, Gal4 luciferase reporter, confirmation, counter-screen for hcDAF-12 agonist project, cell-based, luminescence, HEK293, H. contortus campaign | activation, % at 6.8 µM | shares compounds with hcDAF12 agonist | HEK293 Gal4-LXR tk-luc reporter, 24 h; normalized: DMSO 0%, positive control 100% | 3,400 tested, under 10 active;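 active = mean percent activation of the reporter above a cutoff set as the average over tested compounds plus their standard deviation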
Target sequence (P55055 whole entry, looked up, the tested form may be a part): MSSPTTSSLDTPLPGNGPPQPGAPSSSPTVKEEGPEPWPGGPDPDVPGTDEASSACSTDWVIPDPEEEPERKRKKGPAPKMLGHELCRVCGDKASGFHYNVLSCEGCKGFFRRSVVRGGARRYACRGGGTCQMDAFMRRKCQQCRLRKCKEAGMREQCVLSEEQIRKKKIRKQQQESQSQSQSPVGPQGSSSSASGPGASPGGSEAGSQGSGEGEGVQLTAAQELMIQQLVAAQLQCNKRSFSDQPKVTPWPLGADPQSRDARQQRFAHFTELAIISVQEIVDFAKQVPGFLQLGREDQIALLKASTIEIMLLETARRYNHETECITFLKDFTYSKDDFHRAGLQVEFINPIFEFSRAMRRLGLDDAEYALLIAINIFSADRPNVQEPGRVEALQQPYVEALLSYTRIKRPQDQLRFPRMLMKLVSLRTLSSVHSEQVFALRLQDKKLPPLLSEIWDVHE
hcDAF12 ag – H. contortus DAF-12 receptor agonists, confirmation, cell-based, luminescence, HEK293, lit1-tk-luc, triplicate. shares compounds with hcDAF12 agonist. 3,400 compounds, 61% hits. activation, % at 6.8 µM. HEK293 hcDAF-12 lit1-tk-luc reporter; % of Δ7-dafachronic acid response;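 active = mean activation across triplicate tests above the threshold derived from the earlier primary screen, cut at about 5.5% in these data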;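 note: 0% = DMSO only wells and 100% = 3 µM Δ7-dafachronic acid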
hgDAF12 ag – H. glycines DAF-12 receptor agonists, confirmation, cell-based, luminescence, HEK293, GAL4-LBD fusion; activation, % at 6.8 µM; AID 743050, 2013; 3,300 compounds, 80% hits; HEK293 GAL4-hgDAF12 luciferase reporter, agonist mode; percent of butyrate response; shares compounds with hgDAF-12 ag;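 active = mean activation over triplicate wells above the hit cutoff derived from the earlier primary screen, cut at about 11% in these data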;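 note: 0% = DMSO low control and 100% = 2 mM sodium butyrate high control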
LXRb DAF12 ctr – LXR agonists, Gal4 luciferase reporter, confirmation, counter-screen for hgDAF-12 agonist project, cell-based, luminescence, HEK293, H. glycines campaign; 3,300 tested, under 10 active; activation, % at 6.8 µM; 24 h; shares compounds with hgDAF-12 ag;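 active = mean activation of the triplicate above a set limit carried over from the primary screen, none filed active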
* marks the source's active call; other numbers are inactive results; / = not tested or not shown.

SMILES | Rev-erbA mod | DAX1 inh-1 | hgDAF-12 ag | ssDAF-12 act | DAX1 inh-2 | hcDAF12 agonist | LXR ag | hcDAF12 ag | hgDAF12 ag | LXRb DAF12 ctr
CCCCCOc1ccc(/C=N/NC(=O)CSc2nnc(-c3ccc(OC)cc3)n2-c2ccc(C)cc2)cc1 | -12 | -1 | 3 | -1 | / | 1 | / | / | / | /
CC1(C)CC(=O)C(C#N)=C(NCCCO)C1 | -3 | 1 | -3 | -1 | 0 | -1 | / | / | / | /
CCSc1cc(C)nc2c(-c3ccccc3)cnn12 | 7 | 4.0* | 18* | 2.4* | 4 | 13* | 1 | 11* | 15* | 1
Cn1c(CNc2ccc(O)cc2)nc2ccccc21 | 2 | 0 | -1 | 0 | 1 | 0 | / | / | / | /
C=CCCC1CN(Cc2ccc(OC)cc2)S(=O)(=O)c2c(cccc2N2CCCCC2)O1 (stereo not given) | -2 | 0 | 1 | -1 | / | 2 | / | / | / | /
Cc1ccc(-c2nn3c(C)nnc3s2)cc1NC(=O)c1cccs1 | 1 | -1 | 2 | 0 | 0 | 3 | / | / | / | /
COc1ccc(CNC(=O)O[C@H]2CC[C@@]34CCCN3C(=O)CCC[C@H]4C2)cc1 | -4 | / | 1 | -1 | / | -2 | / | / | / | /
O=C(Nc1ccccn1)c1ccc2ccccc2n1 | 1 | 4 | 17* | 3.7* | 1 | 19* | 2 | 22* | 18* | 1
Cn1c(O)c(N=NC(=O)c2ccco2)c2ccccc21 | -1 | 4.2* | 19* | 1.3* | 1 | 12* | 1 | 14* | 22* | 1
Cc1cc(N2CCNC[C@H]2C)ccc1N1CCN(Cc2ccccc2)[C@H](C)C1 | -1 | -1 | -3 | -1 | / | 1 | / | / | / | /
CC(c1ccccc1)N1CC[C@H]2C=CC[C@@H](C(=O)Nc3cccc(Cl)c3)[C@H]2C1=O (stereo not given in full) | 1 | / | 2 | -2 | / | -1 | / | / | / | /
Brc1c(-c2ccccc2)nc2n1Cc1ccccc1-2 | 0 | 2 | 16* | 1.8* | 4 | 11* | 1 | 11* | 18* | 1
Cc1ccc(-c2nc(-c3nccc4ccccc34)oc2-c2ccccc2)cc1 | 1 | 3 | 17* | 1 | 4 | 7.7* | 1 | 9.5* | 16* | 1
Nc1nc(-c2ccccc2)c(-c2ccccc2)n1N | 6 | 0 | 1 | -1 | -1 | 0 | / | / | / | /
COC(=O)c1cc(N=Nc2c(C)[nH]c3ccccc23)cc(C(=O)OC)c1 | -8 | 0 | 3 | -1 | 1 | 0 | / | / | / | /
COc1ccc(C(=O)Cn2c(=N)n(C)c3ccccc32)cc1 | 1 | 3 | 18* | 1.7* | 4.5* | 14* | 1 | 9.1* | 19* | 1
Cc1cc(C(=O)COC(=O)Cc2n[nH]c(=O)c3ccccc23)c(C)n1-c1cccc(C(F)(F)F)c1 | 5 | -1 | -3 | -2 | -2 | -4 | / | / | / | /
CCOc1cc(C2NN=C(c3ccccc3)S2)ccc1OCc1ccccc1Cl (stereo not given) | 3 | 3 | 16* | 1.4* | 5.9* | 8.7* | 2 | 9.2* | 16* | 1
Cc1cccc(Nc2nc(-c3ccc(F)cc3)cs2)n1 | 6 | 3 | 16* | 2.8* | 9.3* | 13* | 2 | 9.6* | 18* | 1
CC(C)OC(=O)c1ccc2nc3ccccc3nc2c1 | -5 | 2 | 17* | 1.2* | 3 | 7.8* | 2 | 8.1* | 17* | 1
O=C(Nc1ccc2ccccc2c1)c1cccc(F)c1 | 0 | 3 | 14* | 0 | 4 | 8.9* | 1 | 7.3* | 16* | 1
O=C(c1cccs1)N1CC[C@H]2[C@H](CCCN2Cc2ccc(F)cc2)C1 | 1 | 0 | 0 | -2 | / | -1 | / | / | / | /
COc1cccc(/C=N/Nc2nccnc2Cl)c1O | 0 | -3 | 4 | 0 | -8 | 2 | / | / | / | /
OC(c1ccc(F)cc1)c1nc(-c2cc3ccccc3o2)cs1 (stereo not given) | -8 | 3.9* | 15* | 1.2* | / | 6.6* | 1 | 4 | 14* | 0
CC(C)c1cc(C(C)C)c(S(=O)(=O)N2CCC(C(=O)NCc3cccs3)CC2)c(C(C)C)c1 | 4 | -2 | -4 | -2 | / | -2 | / | / | / | /
SMILES | Rev-erbA mod | DAX1 inh-1 | hgDAF-12 ag | ssDAF-12 act | DAX1 inh-2 | hcDAF12 agonist | LXR ag | hcDAF12 ag | hgDAF12 ag | LXRb DAF12 ctr
O=C(Nc1nccs1)c1sc2ccccc2c1Cl | 15 | 3 | 18* | 3.0* | -1 | 15* | 2 | 16* | 17* | 1
Cc1nc(-c2ccc3c(c2)OCCCO3)cs1 | 6 | 2 | 13* | 0 | 3 | 6.6* | 1 | 5 | 18* | 1
O=C(NCCc1c[nH]c2ccccc12)c1ccc2c(c1)OCO2 | 5 | 2 | 15* | 1.3* | 2 | 11* | 1 | 9.8* | 18* | 1
O=C(Nc1ccc(-c2nc3ccccc3o2)cc1)C1CCCO1 (stereo not given) | -2 | 3 | 15* | 1.1* | 0 | 9.7* | 2 | 7.6* | 21* | 1
C[C@@H]1ON(C)[C@H]2C[C@H]3c4[nH]c5cccc(-c6ccccc6F)c5c4CCN3C(=O)[C@@H]12 | -3 | -1 | -5 | 0 | / | -2 | / | / | / | /
Clc1ccc([C@H]2OC[C@@]3(CNCCc4c[nH]c5ccccc45)CS[C@H](c4ccc(Cl)cc4)N23)cc1 | -1 | 0 | 1 | -1 | / | -1 | / | / | / | /
